The results in this text go back to ChEMBL document CHEMBL1961873, “Compounds: GSK PKIS; Assays: Nanosyn kinase panel” (2012).

The inhibition is the change of the read-out against control, counted positive when it falls.

The target in experiment [1] is T1, Ephrin type-B receptor 2 (Homo sapiens) (UniProt P29323).
T1 sequence (whole entry): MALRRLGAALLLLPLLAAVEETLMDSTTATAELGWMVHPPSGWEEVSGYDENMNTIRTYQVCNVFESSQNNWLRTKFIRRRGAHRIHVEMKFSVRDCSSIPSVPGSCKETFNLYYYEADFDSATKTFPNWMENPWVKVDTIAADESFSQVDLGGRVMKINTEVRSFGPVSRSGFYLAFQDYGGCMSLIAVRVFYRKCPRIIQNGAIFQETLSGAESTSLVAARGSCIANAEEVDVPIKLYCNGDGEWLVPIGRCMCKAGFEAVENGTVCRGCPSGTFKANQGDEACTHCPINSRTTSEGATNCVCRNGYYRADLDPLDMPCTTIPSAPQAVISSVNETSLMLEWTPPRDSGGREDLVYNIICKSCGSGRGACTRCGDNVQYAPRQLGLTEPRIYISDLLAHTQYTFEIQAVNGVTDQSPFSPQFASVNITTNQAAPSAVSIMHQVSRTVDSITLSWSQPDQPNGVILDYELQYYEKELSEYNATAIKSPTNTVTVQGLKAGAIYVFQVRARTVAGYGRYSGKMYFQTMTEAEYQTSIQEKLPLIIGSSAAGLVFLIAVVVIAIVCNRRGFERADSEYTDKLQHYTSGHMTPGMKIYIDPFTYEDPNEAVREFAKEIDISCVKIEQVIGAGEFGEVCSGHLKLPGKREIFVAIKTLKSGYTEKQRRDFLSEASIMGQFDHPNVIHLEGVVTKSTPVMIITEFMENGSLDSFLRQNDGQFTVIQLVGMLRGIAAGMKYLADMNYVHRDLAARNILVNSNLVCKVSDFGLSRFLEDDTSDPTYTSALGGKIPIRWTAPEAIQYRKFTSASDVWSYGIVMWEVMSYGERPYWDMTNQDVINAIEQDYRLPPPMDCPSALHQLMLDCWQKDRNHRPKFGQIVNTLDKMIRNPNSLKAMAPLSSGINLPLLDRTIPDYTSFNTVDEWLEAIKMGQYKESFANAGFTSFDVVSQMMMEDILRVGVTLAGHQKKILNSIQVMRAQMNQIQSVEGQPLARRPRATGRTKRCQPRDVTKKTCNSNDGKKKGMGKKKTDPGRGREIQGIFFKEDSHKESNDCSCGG
Conditions: at 1 µM.

The target of experiment [2] is T2, Ephrin type-B receptor 3 (Homo sapiens) (UniProt P54753).
T2 sequence (whole entry): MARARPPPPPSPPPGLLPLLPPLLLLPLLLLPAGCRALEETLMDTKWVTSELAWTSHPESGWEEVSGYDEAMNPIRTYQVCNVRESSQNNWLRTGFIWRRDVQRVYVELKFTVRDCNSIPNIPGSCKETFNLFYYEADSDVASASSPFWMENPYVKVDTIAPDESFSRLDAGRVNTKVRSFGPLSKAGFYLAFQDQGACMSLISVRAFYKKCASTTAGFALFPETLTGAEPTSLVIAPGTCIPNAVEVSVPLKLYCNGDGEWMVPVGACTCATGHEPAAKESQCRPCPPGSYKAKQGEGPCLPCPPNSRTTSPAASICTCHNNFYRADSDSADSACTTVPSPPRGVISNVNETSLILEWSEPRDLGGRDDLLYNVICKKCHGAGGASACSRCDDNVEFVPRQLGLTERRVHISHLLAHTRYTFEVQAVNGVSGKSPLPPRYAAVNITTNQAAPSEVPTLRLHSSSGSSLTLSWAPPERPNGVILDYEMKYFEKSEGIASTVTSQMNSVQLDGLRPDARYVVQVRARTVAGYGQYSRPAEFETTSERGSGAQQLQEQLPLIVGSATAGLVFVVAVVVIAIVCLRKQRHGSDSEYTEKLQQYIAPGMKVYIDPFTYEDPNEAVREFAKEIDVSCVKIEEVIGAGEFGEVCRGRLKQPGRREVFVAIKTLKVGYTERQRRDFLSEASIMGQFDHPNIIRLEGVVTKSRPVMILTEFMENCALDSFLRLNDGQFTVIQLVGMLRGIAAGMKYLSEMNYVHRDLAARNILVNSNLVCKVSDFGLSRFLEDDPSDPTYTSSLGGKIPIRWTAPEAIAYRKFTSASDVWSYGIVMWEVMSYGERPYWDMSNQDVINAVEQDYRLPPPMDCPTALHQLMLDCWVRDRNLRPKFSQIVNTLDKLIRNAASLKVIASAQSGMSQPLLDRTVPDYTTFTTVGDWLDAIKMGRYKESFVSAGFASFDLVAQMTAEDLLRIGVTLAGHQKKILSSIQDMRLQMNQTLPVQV
Conditions: at 0.1 µM.

The target in experiment [3] is T2, Ephrin type-B receptor 3 (Homo sapiens). Conditions: at 1 µM.
Experiment [4] concerns the target T3, Ephrin type-B receptor 4 (Homo sapiens) (UniProt P54760).
T3 sequence (whole entry): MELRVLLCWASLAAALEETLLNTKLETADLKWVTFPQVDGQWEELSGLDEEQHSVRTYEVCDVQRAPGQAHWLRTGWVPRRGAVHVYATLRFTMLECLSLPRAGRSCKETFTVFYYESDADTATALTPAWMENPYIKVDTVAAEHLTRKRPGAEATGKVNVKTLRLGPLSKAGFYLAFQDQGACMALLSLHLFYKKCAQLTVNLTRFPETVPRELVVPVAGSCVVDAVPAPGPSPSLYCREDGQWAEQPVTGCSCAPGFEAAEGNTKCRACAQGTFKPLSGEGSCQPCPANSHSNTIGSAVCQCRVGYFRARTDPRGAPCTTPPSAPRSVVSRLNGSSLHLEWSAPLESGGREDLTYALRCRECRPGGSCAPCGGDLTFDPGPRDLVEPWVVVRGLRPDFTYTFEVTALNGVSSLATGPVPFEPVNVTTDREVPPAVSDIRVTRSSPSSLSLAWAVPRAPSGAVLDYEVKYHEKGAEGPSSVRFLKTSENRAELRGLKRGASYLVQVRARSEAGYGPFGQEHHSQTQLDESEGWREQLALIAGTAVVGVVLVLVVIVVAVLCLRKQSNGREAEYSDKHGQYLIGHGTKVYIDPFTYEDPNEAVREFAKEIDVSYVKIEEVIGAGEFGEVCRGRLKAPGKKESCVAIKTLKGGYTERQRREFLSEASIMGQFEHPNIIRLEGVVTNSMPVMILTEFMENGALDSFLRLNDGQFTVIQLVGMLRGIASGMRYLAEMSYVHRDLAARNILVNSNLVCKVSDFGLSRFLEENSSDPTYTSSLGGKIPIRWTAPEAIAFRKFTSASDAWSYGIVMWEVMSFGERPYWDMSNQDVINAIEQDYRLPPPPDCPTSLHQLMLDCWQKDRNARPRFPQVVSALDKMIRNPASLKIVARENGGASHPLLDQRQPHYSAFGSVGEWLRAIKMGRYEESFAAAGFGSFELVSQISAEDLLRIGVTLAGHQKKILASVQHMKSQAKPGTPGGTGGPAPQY
Conditions: at 0.1 µM.

Experiment [5] concerns the target T3, Ephrin type-B receptor 4 (Homo sapiens). Conditions: at 1 µM.
The target in experiment [6] is Receptor tyrosine-protein kinase erbB-2 (Homo sapiens) (UniProt P04626). Conditions: at 0.1 µM.
Chain of Receptor tyrosine-protein kinase erbB-2 (Homo sapiens) (P04626 whole entry): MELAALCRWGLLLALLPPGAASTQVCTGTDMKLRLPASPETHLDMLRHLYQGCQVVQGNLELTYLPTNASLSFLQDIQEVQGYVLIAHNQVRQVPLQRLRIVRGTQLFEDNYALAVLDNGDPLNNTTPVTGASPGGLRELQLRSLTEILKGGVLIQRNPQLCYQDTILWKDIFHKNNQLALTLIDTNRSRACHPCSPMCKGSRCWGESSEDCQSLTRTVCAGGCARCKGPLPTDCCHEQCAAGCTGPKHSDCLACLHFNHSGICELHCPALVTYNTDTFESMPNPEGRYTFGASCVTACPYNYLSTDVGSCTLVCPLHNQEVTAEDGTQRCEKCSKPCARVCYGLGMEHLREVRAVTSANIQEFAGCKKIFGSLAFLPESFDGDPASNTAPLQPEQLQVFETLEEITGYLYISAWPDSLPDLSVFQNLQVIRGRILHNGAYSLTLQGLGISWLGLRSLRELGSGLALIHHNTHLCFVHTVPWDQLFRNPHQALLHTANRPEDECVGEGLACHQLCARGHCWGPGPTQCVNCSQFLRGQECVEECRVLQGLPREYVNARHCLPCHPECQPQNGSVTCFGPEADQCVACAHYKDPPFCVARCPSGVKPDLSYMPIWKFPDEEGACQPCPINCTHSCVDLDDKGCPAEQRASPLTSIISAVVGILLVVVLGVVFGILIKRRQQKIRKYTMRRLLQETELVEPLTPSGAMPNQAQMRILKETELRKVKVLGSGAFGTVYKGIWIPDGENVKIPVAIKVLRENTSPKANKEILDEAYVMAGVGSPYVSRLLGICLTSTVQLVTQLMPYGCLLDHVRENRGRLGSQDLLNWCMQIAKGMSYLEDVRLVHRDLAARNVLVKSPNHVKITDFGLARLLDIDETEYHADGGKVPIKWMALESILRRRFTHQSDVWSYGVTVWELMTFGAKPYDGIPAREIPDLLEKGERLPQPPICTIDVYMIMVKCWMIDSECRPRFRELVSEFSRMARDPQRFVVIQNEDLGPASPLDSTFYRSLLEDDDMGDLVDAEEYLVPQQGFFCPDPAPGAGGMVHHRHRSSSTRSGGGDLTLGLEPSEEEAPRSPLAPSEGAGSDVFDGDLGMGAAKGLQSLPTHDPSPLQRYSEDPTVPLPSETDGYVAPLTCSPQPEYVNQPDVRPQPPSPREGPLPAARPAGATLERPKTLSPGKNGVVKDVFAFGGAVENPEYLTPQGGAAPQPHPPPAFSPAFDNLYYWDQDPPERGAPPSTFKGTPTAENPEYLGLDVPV
The target is the same in experiment [7]. Conditions: at 1 µM.
Experiment [8] has as its target Receptor tyrosine-protein kinase erbB-4 (Homo sapiens) (UniProt Q15303). Conditions: at 0.1 µM.
The target is the same in experiment [9]. Conditions: at 1 µM.
Experiment [10] concerns the target Tyrosine-protein kinase Fer (Homo sapiens) (UniProt P16591). Conditions: at 0.1 µM.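 Note: reported figures are averaged percent inhibition of FER.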

Chain of Tyrosine-protein kinase Fer (Homo sapiens) (P16591 whole entry, looked up): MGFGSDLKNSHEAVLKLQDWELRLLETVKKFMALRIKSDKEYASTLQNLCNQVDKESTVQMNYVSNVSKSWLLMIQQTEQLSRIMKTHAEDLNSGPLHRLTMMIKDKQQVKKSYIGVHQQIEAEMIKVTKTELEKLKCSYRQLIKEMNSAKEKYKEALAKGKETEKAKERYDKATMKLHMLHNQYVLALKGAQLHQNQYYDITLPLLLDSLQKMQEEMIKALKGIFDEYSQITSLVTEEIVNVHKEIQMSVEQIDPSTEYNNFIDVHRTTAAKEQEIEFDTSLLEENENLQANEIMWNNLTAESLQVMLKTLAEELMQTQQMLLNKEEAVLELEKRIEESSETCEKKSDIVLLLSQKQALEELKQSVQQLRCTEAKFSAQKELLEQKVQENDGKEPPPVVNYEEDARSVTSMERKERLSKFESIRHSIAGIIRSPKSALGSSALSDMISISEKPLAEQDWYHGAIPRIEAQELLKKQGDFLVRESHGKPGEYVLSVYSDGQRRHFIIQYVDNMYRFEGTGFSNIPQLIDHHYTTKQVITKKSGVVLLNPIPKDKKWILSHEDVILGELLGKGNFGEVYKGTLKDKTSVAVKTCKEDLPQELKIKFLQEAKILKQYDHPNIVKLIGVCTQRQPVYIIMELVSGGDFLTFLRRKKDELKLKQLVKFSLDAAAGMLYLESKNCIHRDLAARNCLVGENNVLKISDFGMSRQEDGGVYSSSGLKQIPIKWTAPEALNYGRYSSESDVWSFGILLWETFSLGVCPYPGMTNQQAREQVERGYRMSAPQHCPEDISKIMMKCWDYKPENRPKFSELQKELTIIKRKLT
Chain of Receptor tyrosine-protein kinase erbB-4 (Homo sapiens) (Q15303 whole entry): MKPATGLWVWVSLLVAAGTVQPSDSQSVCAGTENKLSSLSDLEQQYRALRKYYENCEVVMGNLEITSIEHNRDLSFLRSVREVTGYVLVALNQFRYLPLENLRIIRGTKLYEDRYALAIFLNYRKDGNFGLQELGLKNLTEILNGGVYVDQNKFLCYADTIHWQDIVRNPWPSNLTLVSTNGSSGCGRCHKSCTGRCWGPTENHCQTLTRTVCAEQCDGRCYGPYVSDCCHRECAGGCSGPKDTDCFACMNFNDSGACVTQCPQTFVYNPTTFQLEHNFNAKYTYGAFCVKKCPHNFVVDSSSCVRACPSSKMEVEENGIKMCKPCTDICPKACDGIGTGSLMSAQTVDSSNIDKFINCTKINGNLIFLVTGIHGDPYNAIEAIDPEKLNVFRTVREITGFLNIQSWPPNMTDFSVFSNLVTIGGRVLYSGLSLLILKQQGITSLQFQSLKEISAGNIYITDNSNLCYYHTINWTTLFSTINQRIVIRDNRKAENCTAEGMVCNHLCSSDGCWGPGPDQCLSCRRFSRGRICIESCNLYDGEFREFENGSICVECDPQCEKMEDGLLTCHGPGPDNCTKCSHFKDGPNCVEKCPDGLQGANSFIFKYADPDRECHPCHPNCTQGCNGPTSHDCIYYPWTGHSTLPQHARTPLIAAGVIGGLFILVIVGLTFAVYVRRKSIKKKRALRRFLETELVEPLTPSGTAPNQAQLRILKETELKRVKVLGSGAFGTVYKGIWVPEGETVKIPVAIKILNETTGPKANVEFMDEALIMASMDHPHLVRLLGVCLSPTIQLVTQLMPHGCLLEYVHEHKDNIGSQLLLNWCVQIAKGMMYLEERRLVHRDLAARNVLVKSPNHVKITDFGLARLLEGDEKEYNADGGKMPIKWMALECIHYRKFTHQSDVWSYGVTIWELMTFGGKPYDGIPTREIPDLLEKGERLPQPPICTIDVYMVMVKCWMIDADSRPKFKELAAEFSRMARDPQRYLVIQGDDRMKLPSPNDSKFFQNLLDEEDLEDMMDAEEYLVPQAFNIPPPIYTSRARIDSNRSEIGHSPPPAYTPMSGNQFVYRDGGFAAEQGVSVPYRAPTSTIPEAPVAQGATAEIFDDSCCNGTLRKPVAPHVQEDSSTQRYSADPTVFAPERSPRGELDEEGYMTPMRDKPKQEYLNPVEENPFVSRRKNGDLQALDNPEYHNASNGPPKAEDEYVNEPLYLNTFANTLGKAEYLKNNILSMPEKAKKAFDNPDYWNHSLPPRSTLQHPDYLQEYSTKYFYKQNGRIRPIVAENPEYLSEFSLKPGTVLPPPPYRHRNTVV

Regarding `COc1cc(/C=N/Nc2ncnc3c2cnn3C(C)C)ccc1O`, the inhibition turned out to be 30.4% in [1]; 2.7% in [2]; 4.2% in [3]; 3.42% in [4]; 21.4% in experiment [5]; 1.13% in experiment [6]. The inhibition was found to be 3.23% in experiment [7], 3.96% in experiment [8], 6.31% in experiment [9] and 2.02% in experiment [10].
As for `O=S(=O)(CCOCc1ccc(-c2ccc3ncnc(Nc4ccc(OCc5cccc(F)c5)c(Cl)c4)c3c2)o1)c1ccccc1`, the inhibition in experiment [1] is 6.76%; in experiment [2], -0.47%; in experiment [3] it was 3.29%; in [4], 1.15%; in experiment [5], 1.36%; in [6], 11.6%. The inhibition was 69.8% in experiment [7], 27.5% in [8], 82.6% in experiment [9] and -3.62% in experiment [10].
Regarding `ON=C1CCc2cc(-c3nc(C4CCNCC4)[nH]c3-c3ccncc3)ccc21`, the inhibition in experiment [1] is -8.09%; in [2], 2.51%; in [3], -3.73%; in experiment [4], -0.77%; in [5] it was 1.02%; in [6] it was -0.06%. For the same molecule, the inhibition in experiment [7] was -5.12%; in experiment [8], 5.23%; in [9], 10.6%; in [10], -0.49%.
For `COc1cc2ncnc(Nc3ccc4c(cnn4Cc4ccccc4)c3)c2cc1OC`, the inhibition in [1] was found to be 7.52%; in experiment [2] it was 2.93%; in experiment [3], 4.39%; in experiment [4], 1.36%; in [5] it was 2.63%; in [6], 32.4%. The inhibition in [7] was 83%; in experiment [8], 83.7%; in experiment [9], 94%; in experiment [10], 0.84%.
Take `NS(=O)(=O)c1ccc(-c2cc3ccncc3cc2OCc2ccccc2)cc1`: the inhibition turned out to be 12.6% in experiment [1]; 5.73% in experiment [2]; 3.29% in experiment [3]; 2.88% in [4]; 2.91% in experiment [5]; 2.03% in experiment [6]. The inhibition in experiment [7] came to 3.62%; in [8], 7.38%; in experiment [9], 8.97%; in [10], 5.47%.
Regarding `c1ccc(Cc2nc3ccc(Nc4ncnc5ccccc45)cc3[nH]2)cc1`, the inhibition worked out at 12.8% in experiment [1]; 3.69% in [2]; 6.08% in [3]; 1.42% in [4]; 1.8% in experiment [5]; 2.07% in [6]. Besides, the inhibition in experiment [7] is 51.6%; in experiment [8], 98.2%; in experiment [9], 115%; in experiment [10], 0.32%.
Consider `Cc1ccc(O)cc1Nc1ccnc2ccc(S(C)(=O)=O)cc12`, for which the inhibition in experiment [1] was 86.3%; in experiment [2], 96.9%; in experiment [3] it was 97.3%; in experiment [4], 91.6%; in experiment [5], 95.6%; in [6], 4.44%. Moreover, the inhibition in experiment [7] worked out at 5.88%; in experiment [8], 20.2%; in [9] it was 52.2%; in [10], 4.91%.
For `CCCN1CCCC(c2ccc(Nc3nc(Nc4cc(F)ccc4C(N)=O)c4cc[nH]c4n3)c(OC)c2)C1` (stereo not given), the inhibition in [1] is 15.8%; in [2], 6.2%; in experiment [3] it was -1.82%; in [4], 2.18%; in experiment [5], 4.67%; in [6] it was 2.27%. Besides, the inhibition was found to be 3.37% in experiment [7], 36.3% in experiment [8], 75% in experiment [9] and 77.5% in experiment [10].
